High-throughput results: PubChem BioAssay, National Center for Advancing Translational Sciences (NCATS)
Shiga inhibitor: A qHTS for Small Molecule Inhibitors of Shiga Toxin; inhibition, % at 38.7 µM; Vero cells, Shiga toxin protein synthesis inhibition reporter; 290,000 compounds, 9.2% hits; AID 2315, 2010; in the data active = inhibition mostly above about 28%, no sharp cut-off; inactive = mostly below about 43%; also: 0% is about no effect
NS1 function inh: qHTS Assay for Inhibitors of Influenza NS1 Protein Function; Potency, µM (highest dose often 46.1 µM), without a hit: at the top dose activity, positive = more growth; 270,000 compounds, 0.4% hits; AID 2326, 2010; calls by dose curve; also: potency is read from the fitted curve at half-maximal effect; actives are rising curves; nearly all actives have a fitted effect of over 50% in size
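Recovery from NS1-induced slow growth read by OD600 in budding yeast switched to galactose assay medium (pH 6.0, -URA) at 1:100 dilution. Compound 23 nl per well; the matching strain lacking NS1 serves as control.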
Pf growth 96h: Primary qHTS for delayed death inhibitors of the malarial parasite plastid, 96 hour incubation; P. falciparum luciferase reporter growth, 96 h; Potency, µM (top dose mostly 28.7 µM), without a hit: top-dose activity change, negative = inhibition, usual class: inhibitors; 320,000 compounds, 6.9% hits; AID 504834, 2011; also: potency is read from the fitted curve at half-maximal effect; % is scaled to controls: 0 for no effect and ±100 for the full control effect
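Infected RBCs, 2% Hct / 0.05% parasitemia final; luciferase-reporter P. falciparum; cpd 96 h, 37 C, 5% CO2; luciferase detection reagent; luminescence.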
CHX counter: Cycloheximide Counterscreen for Small Molecule Inhibitors of Shiga Toxin; cell reporter, cycloheximide protein synthesis inhibition counterscreen; max response, %; 300,000 compounds, 12% hits; AID 2314, 2010; in the data active = max response mostly above about 13%, no sharp cut-off; inactive = mostly below about 14%; also: read at 38.3 µM for the half of the compounds with a filed dose; 0% is about no effect
Pf growth 48h: Primary qHTS for delayed death inhibitors of the malarial parasite plastid, 48 hour incubation | Potency, µM (top dose mostly 28.7 µM), inactives show at the top dose activity change, negative = inhibition, actives largely listed as inhibitors | P. falciparum luciferase growth in erythrocytes, 48 h | 310,000 compounds, 5.9% hits; also: potency is read from the fitted curve at half-maximal effect; % is scaled to controls: 0 for no effect and ±100 for the full control effect
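Cell-based growth assay: transgenic P. falciparum expressing firefly luciferase, cultured in red cells within RPMI 1640 containing 0.5% w/v Albumax, 24 mM bicarbonate and gentamycin. A drop in luciferase activity indicates inhibition.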
Starred values were filed as active, the others as inactive; ? = inconclusive; / = no result shown; + = active, no number; ! = not confirmed by another sample; [ ] = remark or other dose. The list is not random: actives were taken first. Their share in the collection is about 21%. Unless noted, calls follow the shape of the dose curve; as a rule, active = well fitted inhibition curve with a large enough effect; inconclusive = small, poorly fitted or top-dose-only effect, or another doubt; inactive = no such curve, though single readings can be large or run the other way.

SMILES | Shiga inhibitor | NS1 function inh | Pf growth 96h | CHX counter | Pf growth 48h
O=C1NC(=Nc2ccc(Cl)cc2)/C(=C/c2ccco2)S1 | 14 | 16% | ? | 8 | ?
CN1C2Cc3c(n(C)c4ccccc34)C1CC=C2CO (centres undefined) | / | / | -29% | / | 43%
Cc1ccc(-c2nnn(CCC(=O)N3CCCCC3C)n2)cc1 (centres undefined) | 73* | -53% | ? | 17* | 50%
CC(C)(C)c1ccc(S(=O)(=O)NCc2ccccn2)cc1 | 48 | -12% | 0% | 18* | 10%
O=S(=O)(Nc1cccc(-c2ccc(N3CCCCCC3)nn2)c1)c1ccc(C(F)(F)F)cc1 | 41* | 22% | ? | 31* | 95%
O=C(CCCc1ccccc1)N1CCc2ccccc21 | 109* | -10% | ? | 49* | /
COc1ccc(-c2csc3nc(C)nc(N4CCC(C)CC4)c23)cc1OC | -6 | / | -22% | 0 | -6%
CCCc1c(NC(=O)Nc2ccc(F)cc2)cnn1-c1ccccc1 | 45* | -1% | ? | 23* | ?
NC(=O)C1CCN(c2nc(-c3ccccc3)cs2)CC1 | / | / | ? | / | 16%
C=CCn1c(SCC(=O)NC23CC4CC(CC(C4)C2)C3)nc2cc(C(=O)O)ccc2c1=O | -1 | / | 4.7µM* | 5 | 2.9µM*
Cc1cccc(C)c1NC(=S)NC1CCCCC1 | -6 | -30% | 10µM* | 8 | -21%
O=C(CN1C(=O)/C(=C/c2c(F)cccc2Cl)Oc2ccccc21)NCc1ccco1 | 77* | / | 58% | 39* | ?
C=CCS/C(N)=N\N=C\c1c(O)ccc2ccccc12 | 114* | -3% | 67% | 44* | 70%
Cn1cnc(S(=O)(=O)NCc2ccc(Br)cc2)c1 | 10 | -2% | ? | 8 | 30%
CC(C)OC(=O)CSc1nc2c(cc1C#N)CCCCC2 | 9 | 0% | ? | 14 | 94%
Cc1ccc(C2CC(C(F)F)n3ncc(C(=O)Nc4c(C)nn(Cc5c(F)cccc5Cl)c4C)c3N2)cc1 (centres undefined) | 10 | ? | ? | -4 | ?
COc1ccc(CC(=S)NCCc2ccccc2)cc1 | / | -11% | 0% | 14* | 12%
CC1CN(C(=O)c2ccc(OC3CCN(Cc4ccccn4)CC3)cc2)CCN1C (centres undefined) | -10 | -5% | 67% | -1 | 1%
CC1CCN(c2ccc(-c3cccc(NC(=O)C(F)(F)F)c3)nn2)CC1 | -27 | -11% | -12% | -16 | -42%
O=C(Nc1cccc(F)c1)C1CCN(C(=O)NCc2ccccc2)CC1 | -3 | 1% | -17% | -1 | 4%
CC(=O)Nc1nc(-c2ccc(Cl)cc2)nc(C)c1C(C)=O | 18* | ? | ? | 21* | 88%
Cc1ccc(C)c(Cn2c(=O)n(C)c(=O)c3sccc32)c1 | -15 | -8% | ? | -2 | 3%
CC(CNC(=O)CCn1ccc2cc(S(=O)(=O)N3CCCC3)ccc21)c1ccccc1 (centres undefined) | -3 | 2% | 12µM* | -3 | ?
Clc1ccc(-n2cccc2CN2CCc3c([nH]c4ccccc34)C2c2ccccn2)nc1 (centres undefined) | 2 | 2% | 10µM* | -1 | 9.3µM*
O=C(NCCO)c1ccc2nc(Cc3cccc(Cl)c3)oc2c1 | 19 | 7% | 30% | -1 | 0%
SMILES | Shiga inhibitor | NS1 function inh | Pf growth 96h | CHX counter | Pf growth 48h
COc1cc2ncnc(NCc3ccccc3)c2cc1OC | -7 | 12% | ? | -4 | ?
O=C(CCCCCn1c(=O)[nH]c2ccsc2c1=O)NCc1ccc(F)cc1 | -7 | 0% | / | -3 | ?
COC(=O)C(C(=O)OC)C(CC(=O)c1ccc(C)cc1)c1cc(OC)c(OC)c(OC)c1 (centres undefined) | 2 | -14% | ? | -3 | -7%
O=C(c1ccccc1)c1cc2ccccc2o1 | 80* | -54% | 20% | 38* | 102%
O=C(Nc1cc(=O)[nH]c2nc(-c3ccccc3)nn12)c1ccc(Cl)cc1 | -11 | -1% | -3% | 2 | -5%
O=C(O)c1ccccc1Nc1cccc(C(F)(F)F)c1 | 18 | -26% | 2.4µM*! | -2 | -11%
COc1ccc(C(=O)CN2CCN(S(=O)(=O)c3cccc([N+](=O)[O-])c3)CC2)cc1OC | -10 | 5% | ? | 3 | -3%
CC(C)CNC(=O)CSc1ccc(Cl)cc1 | 47 | -7% | 44% | 14* | /
Cc1ccc(NC(=O)c2cc(-c3cccc(O)c3)on2)cc1C | 78* | -36% | -37% | 47* | /
Cc1nc2c(C#N)cnn2c2c1CCN2CC1CCCO1 (centres undefined) | -9 | -2% | ? | -1 | -13%
CCC1(C)Cc2c(sc(NC(=S)NC(=O)c3ccccc3)c2C#N)CO1 (centres undefined) | -1 | 8% | 57% | 11 | 25%
Cc1cc(NCCC(C)C)n2nc(C)c(-c3ccccc3)c2n1 | 37 | -17% | / | 16 | 9.3µM*
CNc1ccccc1C(=O)OCC(=O)N(CCOC)c1c(N)n(CC(C)C)c(=O)[nH]c1=O | / | / | 2% | / | -26%
Cc1ccc(CSCC(=O)Nc2cc(S(=O)(=O)N3CCOCC3)ccc2OC(C)C)cc1 | / | / | 6.6µM* | / | 10µM*
NC(=O)SCC(=O)Nc1ccc2ncccc2c1 | / | 9% | / | / | /
Cn1c(=O)c2c(nc(N/N=C/c3ccc(OC(=O)c4ccco4)cc3)n2Cc2ccccc2)n(C)c1=O | 6 | 16% | ? | -5 | ?
CN1CCN(c2cc(N3CCN(C(=O)c4ccco4)CC3)c3c4c(onc24)-c2ccccc2C3=O)CC1 | -19 | 0% | 45% | 1 | ?
CC(=O)N[C@@H](CSC(=O)[C@]1([C@@H](O)C(C)C)NC(=O)[C@H](C)[C@@H]1O)C(=O)O | + | / | / | 85* | /
CCOc1ccc(NS(=O)(=O)c2ccc(C(=O)N(C)Cc3cccc(OC)c3OC)cc2)cc1 | 14 | -18% | ? | 5 | -13%
CS(=O)(=O)c1nc(S(=O)(=O)c2ccc(Cl)cc2)c(NCCN2CCOCC2)s1 | -3 | 0% | -17% | -2 | 0%
O=S(=O)(c1ccc2nc(Nc3ccccc3)ccc2c1)N1CCCCC1 | 26 | -15% | ? | 14* | 10µM*
CC[n+]1c(C)n(C)c2cc(S(=O)(=O)N(C)C)ccc21 | -14 | 1% | 66% | -3 | 0%
CCOC(=O)C1=C(c2ccccc2)Nc2ncnn2C1c1cc(OC)cc(OC)c1OC (centres undefined) | -10 | -4% | ? | -7 | ?
O=c1[nH]c(/C(Cl)=C/c2cc(Cl)ccc2O)nc2cc(Cl)ccc12 | -5 | -9% | 9.3µM* | -1 | -23%
Cc1ccc(S(=O)(=O)N2CCC(=O)N(C(COCc3ccc(C(F)(F)F)cc3)Cc3ccccc3)CC2)cc1 (centres undefined) | -14 | ? | 7.4µM* | 6 | ?
SMILES | Shiga inhibitor | NS1 function inh | Pf growth 96h | CHX counter | Pf growth 48h
COC(=O)C(Cc1cncn1COCc1ccccc1)NC(=O)OC(C)(C)C (centres undefined) | -18 | 4% | 67% | -3 | ?
CCc1ccc(OC(=O)/C=C/c2ccco2)cc1 | 30* | 6% | ? | 33* | 1%
COc1ccc(C(=O)CCc2nc3ccccc3s2)cc1 | 41* | -9% | ? | 50* | 36%
CC(=O)c1ccc(OCc2cc(C(=O)N(C)Cc3ccon3)no2)cc1 | 15 | -12% | 7% | 17 | 12%
COc1ccc(NC(=O)c2cc(C(C)C)on2)c(OC)c1 | 114* | -14% | ? | 53* | 225%
COc1cccc(NC(=O)c2oc3ccccc3c2NC(C)=O)c1 | 47* | -5% | 83% | 37* | 332%
